From PubChem BioAssay
12-hLO inh: inhibitors of human 12-lipoxygenase (ALOX12); purified 12-hLO, xylenol orange hydroperoxide absorbance; Potency, µM (highest dose often 57.1 µM), actives largely listed as inhibitors; 150,000 compounds, 0.12% hits; AID 1452; further: nearly all actives have a fitted effect of over 55% in size
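150 nM 12hLO, 25 mM Hepes pH 7.0 + 0.01% Triton X-100; cpd preinc 15 min RT; 40 uM arachidonic acid, 30 min RT; Fe-XO 30 min; A573/A405 ratio as read-out.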
aGal spleen mod: inhibits or activates alpha-galactosidase in human spleen homogenate; P06280; human spleen homogenate, 4MU-alpha-Gal fluorescence, 40 min; Potency, µM (highest dose often 80 µM), hits mostly inhibitors; 240,000 compounds, 0.008% hits
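Fluorogenic readout (Ex 365/Em 440 nm) of 4-methylumbelliferone released from 1 mM 4-MU-alpha-galactoside by spleen homogenate, 40 min at 37C, pH 5.0. Data normalized to no-enzyme and enzyme controls; Hill-equation AC50 from compound titrations.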
GLA inh pH 4.5: blocks human alpha-galactosidase A at pH 4.5; P06280; purified enzyme, 4-MU-alpha-Gal fluorescence, pH 4.5; activity change, negative = inhibition, % at 105 µM; 230,000 tested, under 10 active
Target sequence (P06280 whole entry, looked up): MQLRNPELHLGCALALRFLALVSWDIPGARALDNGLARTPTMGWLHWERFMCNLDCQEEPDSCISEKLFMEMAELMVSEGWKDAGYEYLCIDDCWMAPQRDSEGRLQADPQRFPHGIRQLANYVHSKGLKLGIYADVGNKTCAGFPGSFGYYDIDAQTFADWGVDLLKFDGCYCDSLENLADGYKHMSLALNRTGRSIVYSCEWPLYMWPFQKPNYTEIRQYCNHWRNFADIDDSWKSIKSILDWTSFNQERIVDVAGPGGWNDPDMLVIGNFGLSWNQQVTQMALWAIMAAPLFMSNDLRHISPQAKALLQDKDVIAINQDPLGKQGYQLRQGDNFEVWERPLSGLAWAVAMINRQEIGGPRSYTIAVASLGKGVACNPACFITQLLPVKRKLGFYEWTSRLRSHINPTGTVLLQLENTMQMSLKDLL
HPGD inh: HPGD (human) dehydrogenase inhibition; P15428; purified HPGD, NADH fluorescence kinetic, PGE2 substrate; Potency, µM, hits mostly inhibitors; 150,000 compounds, 4.3% hits; active means well fitted inhibition curve with a large enough effect, not every such curve was filed as active; inconclusive means small, poorly fitted or top-dose-only effect, or another doubt; inactive means no such curve, though single readings can be large or run the other way
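NADH formation kinetics: reaction with 30 uM PGE2 and 1 mM NAD+ (final), 20 nM enzyme, Tris-HCl pH 8 with Tween 20, after 15 min compound preincubation at room temperature. Fluorescence change, last versus first of five reads.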
PNC inhibitor: perinucleolar compartment assembly inhibition | PC3M PTB-GFP, PNC prevalence imaging, 16 h; active compounds read low | activity change (PNC), negative = inhibition, % at 10 µM | 140,000 compounds, 3.1% hits;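 active means readout at or below -70, meaning at least 70% loss of cells showing the perinucleolar compartment, a nuclear body marking cancer cells; inconclusive means readout between -30 and a set limit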
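Compounds are pinned in duplicate onto adhered PC3M cells stably expressing GFP-tagged PTB and incubated 16 h at 37 C. Cells are then fixed, nuclei stained with Hoechst, and PNC-positive cells counted.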
ALDH1A1 block: inhibitors of human aldehyde dehydrogenase 1A1; P00352; Purified ALDH1A1, NADH fluorescence, propionaldehyde substrate; Potency, µM (top dose mostly 75.3 µM), hits mostly inhibitors; 220,000 compounds, 7.3% hits; active means well fitted inhibition curve with a large enough effect, not every such curve was filed as active; inconclusive means small, poorly fitted or top-dose-only effect, or another doubt; inactive means no such curve, though single readings can be large or run the other way
Hits are given with their value; . = inactive; ? = inconclusive; / = not tested or not shown; [ ] = another dose, or the depositor's remark. In the library only some 10% were active in any assay of this set; here they are far more common. Unless noted, the call rests on the fitted dose curve; in most records, active means well fitted curve in the direction sought with a large enough effect; inconclusive means small, poorly fitted or top-dose-only effect, or another doubt; inactive means no such curve, though single readings can be large; an effect the other way counts as inactive or inconclusive.

SMILES	12-hLO inh	aGal spleen mod	GLA inh pH 4.5	HPGD inh	PNC inhibitor	ALDH1A1 block
CCOC(=O)c1c(NC(=O)c2ccoc2C)sc(C(=O)N(C)C)c1C	.	.	.	?	.	20µM
CC1(N)CCC(C(C)(C)N)CC1 (configuration not stated)	.	.	/	.	/	?
COC(=O)c1ccc(CSc2nc3ccccc3c(=O)n2-c2ccccc2)o1	.	.	.	.	.	25µM
O=C(c1cnccn1)N1CCC2(CCCN(c3ccccn3)C2)CC1	.	.	/	.	/	.
Nc1nc(NCc2ccco2)nc(N2CCCC2)c1[N+](=O)[O-]	/	.	.	/	/	3.98µM
COc1ccc(/C=N/NC(=O)Cn2cnc3ccccc3c2=O)cc1OC	.	.	.	.	?	.
Nc1cc(=O)[nH]c(SCC(=O)Nc2ccc(S(=O)(=O)N3CCOCC3)cc2)n1	.	.	.	.	.	?
O=C(N/N=C\c1ccc([N+](=O)[O-])s1)c1cncc(Br)c1	.	.	.	.	-102	.
N#C/C(=C(/O)COc1ccccc1)c1nnc2n1CCCCC2	/	.	.	/	/	7.94µM
O=C(O)[C@@H]1Cc2c([nH]c3ccccc23)[C@@H](CCCCO)N1	.[11.4 µM]	/	/	.	/	.[13.5 µM]
C#CCCCO/N=C1/C[C@@H](O)[C@@H](O)[C@@H]2[C@@H]3C(=O)N(c4cccc(Oc5ccccc5)c4)C(=O)[C@H]3CC[C@@H]12	/	.[17.5 µM]	/	/	/	.[13.5 µM]
COc1ccc(NC(=O)c2ccccc2NC(=O)c2ccco2)c(OC)c1	.	.	.	.	?	.
Cc1cccn2c(=O)c(C=O)c(N3CCN(c4ccc(F)cc4)CC3)nc12	/	.	.	/	/	?
CCN(CC)S(=O)(=O)c1cccc(NC(=O)c2ccccc2Br)c1	/	.	.	/	/	11µM
CCC1CC=CC2C1C(=O)N(Cc1ccccc1)C2c1cccc([N+](=O)[O-])c1 (configuration not stated)	/	.	/	/	/	/
CCCCP(=O)(CCCC)Cc1ccccc1	.	.	.	.	.	.
Cc1cccc(C(=O)CC(=O)c2cc(Cl)ccc2O)c1	.	.	.	16µM	.	.
CCCc1cc2c(n1CCc1ccc(Cl)cc1)C(C)C1CN(C(=O)c3ccccc3)C(C)(C(=O)OC)C21 (configuration not stated)	.	.	.	.	/	.
O=C(O)Cn1cccc1C(=O)c1ccccc1	?	.	/	.	?	14.1µM
N[C@@H](CSC1(c2ccc(Cl)cc2)c2ccccc2-c2ccccc21)C(=O)O	.[11.4 µM]	/	/	.	/	.[13.5 µM]
CCCOc1ccc(N2C(=O)CC(N3CCOCC3)C2=O)cc1 (configuration not stated)	.	.	.	.	?	25µM
COc1ccc(CCNC(=S)Nc2ccccc2)cc1	/	.	.	/	/	.
CCN1C(=O)CC(N2CCC(Nc3ccc(F)cc3)CC2)C1=O (configuration not stated)	.	.	.	.	?	.
COc1ccc(Cc2nnc(NC(=O)C3CCCO3)s2)cc1 (configuration not stated)	.	.	.	.	-123	?
CCOC(=O)c1ccc(S(=O)(=O)Nc2cc(C(=O)O)ccc2Cl)cc1	/	.	.	/	/	3.16µM
SMILES	12-hLO inh	aGal spleen mod	GLA inh pH 4.5	HPGD inh	PNC inhibitor	ALDH1A1 block
Cc1nc(-c2cccc(S(=O)(=O)N3CCOCC3)c2)cs1	.	.	.	25.1µM	.	4.47µM
Cc1c(C(=O)OC(C)C)sc(NC(=O)C2CCCO2)c1C(=O)OC(C)C (configuration not stated)	.	.	.	.	.	.
CCOC(=S)SCC(=O)N1CCc2cc(OC)c(OC)cc2C1C1C(=O)CC(C)(C)CC1=O (configuration not stated)	.	.	.	.	?	.
Cc1ccc(S(=O)(=O)NC(C)(C)CSc2ncccn2)cc1	/	.	.	/	/	17.8µM
C=C(C)COc1ccc(-c2ncncc2Oc2ccc(OC)cc2)c(O)c1	.	.	.	17.8µM	.	20µM
COC(=O)c1nnn(-c2nonc2N)c1CSc1ccccn1	.	.	.	.	?	?
O=C(Nc1sc2c(c1C(=O)O)CCCCC2)c1cccs1	/	.	.	/	/	?
